# Where “and” joins values, the source holds several entries; their conditions need not be identical. Equal entries are not always repeated. Results filed as inconclusive are left out. For some assays here: Entries with a potency or affinity are not part of this list. Calls of active or inactive are those of the source. Unless noted, no stated cut-off is given here; in the data, active means inhibition above about 80%; inactive means the rest.
# Assays:
# [1] = blockers of polyQ-driven CASP3 activation – cell-based (AID 1583); settings: polyglutamine-induced caspase-3 activation, cell assay; stronger effect = higher value;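 tested at 10 µM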
# [2] = yeast 75Q aggregation reduction – 75Q-TubU reporter (AID 1593); settings: Yeast 75Q polyglutamine aggregation reporter
# [3] = restoration of touch response, mutant HTT neurons – whole organism, C. elegans mechanosensory neurons, N-terminal huntingtin (AID 1599); settings: C. elegans polyQ-huntingtin mechanosensory neurons, stronger effect = higher value
# [4] = blockers of cytochrome c efflux from mitochondria – biochemical, purified mitochondria (AID 1603); settings: stronger effect = lower value;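 further: mouse liver mitochondria challenged with calcium chloride; signal normalized to the plate average as 100%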
# [5] = polyglutamine aggregate formation blockers (AID 1604); settings: polyglutamine-induced protein aggregation inhibition assay; stronger effect = higher value; tested at 2.5 µM
# [6] = glutamate transport activators, MN-1 cells, MN-1 cell line (AID 1612); settings: MN-1 motor neuron cells, stronger effect = higher value;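 further: tested at 1 µM final; 0% = mean of DMSO vehicle wells on each plate; positive means more glutamate uptake than control and negative means less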
# [7] = GFP-Q80 aggregate reduction, neuronal-like cells, cell-based, NGF-treated PC12, GFPQ80 (AID 1614); settings: PC12 NGF-treated GFP-polyQ80 inclusion reduction;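 further: lower means fewer inclusions and 0 means no inclusions at all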
# [8] = 75Q-TubH aggregate inhibition, S. cerevisiae, yeast (AID 1616); settings: S. cerevisiae 75Q-TubH polyglutamine aggregation suppression; stronger effect = higher value
# [9] = biological target: ATP-dependent translocase ABCB1 (Homo sapiens) (UniProt P08183); test: P-glycoprotein substrate transport blockade – cell-based (AID 377; in the data active means fluorescence slope change above about 50%); settings: MDR1-expressing cells, fluorescent substrate accumulation slope; stronger effect = higher value; concentration not given here
# ATP-dependent translocase ABCB1 (Homo sapiens), sequence (P08183 whole entry, looked up): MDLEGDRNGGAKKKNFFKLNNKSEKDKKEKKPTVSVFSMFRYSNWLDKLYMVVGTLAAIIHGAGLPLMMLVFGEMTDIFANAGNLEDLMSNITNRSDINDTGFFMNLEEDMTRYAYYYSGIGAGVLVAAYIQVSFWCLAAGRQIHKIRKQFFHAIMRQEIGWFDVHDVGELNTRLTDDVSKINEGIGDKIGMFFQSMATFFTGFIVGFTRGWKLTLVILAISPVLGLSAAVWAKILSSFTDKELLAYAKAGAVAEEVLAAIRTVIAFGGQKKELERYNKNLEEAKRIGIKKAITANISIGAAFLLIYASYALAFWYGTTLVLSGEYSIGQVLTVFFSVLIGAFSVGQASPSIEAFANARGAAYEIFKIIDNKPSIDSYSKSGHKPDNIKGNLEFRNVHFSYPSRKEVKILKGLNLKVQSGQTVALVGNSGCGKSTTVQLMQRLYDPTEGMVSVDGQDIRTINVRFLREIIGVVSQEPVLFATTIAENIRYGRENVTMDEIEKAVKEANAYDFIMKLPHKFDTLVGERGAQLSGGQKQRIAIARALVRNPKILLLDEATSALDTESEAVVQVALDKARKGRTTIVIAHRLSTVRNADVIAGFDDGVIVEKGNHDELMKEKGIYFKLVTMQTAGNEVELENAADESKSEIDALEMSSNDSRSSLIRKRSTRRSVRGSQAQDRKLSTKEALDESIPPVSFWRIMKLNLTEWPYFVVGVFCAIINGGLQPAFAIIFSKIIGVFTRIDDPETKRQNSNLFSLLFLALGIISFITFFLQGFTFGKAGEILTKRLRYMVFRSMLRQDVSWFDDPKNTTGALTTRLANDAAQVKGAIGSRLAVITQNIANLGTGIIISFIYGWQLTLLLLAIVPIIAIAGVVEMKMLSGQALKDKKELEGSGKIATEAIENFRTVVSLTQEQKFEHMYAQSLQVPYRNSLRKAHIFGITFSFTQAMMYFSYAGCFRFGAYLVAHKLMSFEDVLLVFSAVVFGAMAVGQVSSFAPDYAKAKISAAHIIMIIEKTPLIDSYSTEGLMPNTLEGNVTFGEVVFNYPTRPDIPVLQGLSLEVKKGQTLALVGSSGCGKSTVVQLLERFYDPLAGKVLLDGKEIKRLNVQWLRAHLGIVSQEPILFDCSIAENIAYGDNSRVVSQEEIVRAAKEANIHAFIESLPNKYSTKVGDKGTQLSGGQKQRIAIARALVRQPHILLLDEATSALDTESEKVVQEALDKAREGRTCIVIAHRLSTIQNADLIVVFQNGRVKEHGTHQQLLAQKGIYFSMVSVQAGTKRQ
# [10] = growth inhibition, single agents and combos, LFS_MB_1R, cell-based, cisplatin or BGB combos, synergistic combos for chromothripsis tumors (AID 1671452); settings: LFS_MB_1R medulloblastoma cells, stronger effect = higher value;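 further: cells exposed for 96 hours before readout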
# [11] = growth inhibition, single agents and combos, CRL2098, cell-based, BGB or cisplatin IC20 combos, synergistic combos for chromothripsis tumors (AID 1671454); settings: CRL2098 osteosarcoma cells, drug combinations, stronger effect = higher value;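 further: cells exposed for 96 h before readout; 0% = vehicle DMSO and 100% = killing by high DMSO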
# [12] = growth inhibition, single agents and combos, HD-MB03, cell-based, BGB or cisplatin IC20 combos, synergistic combos for chromothripsis tumors (AID 1671455; in the data active means inhibition above about 83%;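 further: 0% = vehicle DMSO and 100% = high DMSO as cytotoxic control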); settings: HD-MB03 medulloblastoma cells, stronger effect = higher value
# [13] = growth inhibition, single agents and combos, UWB1.289, cell-based, BGB or cisplatin combos, synergistic combos for chromothripsis tumors (AID 1671456); settings: UWB1.289 ovarian carcinoma cells, stronger effect = higher value;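 further: cells exposed to compound for four days; 0% = vehicle DMSO and 100% = killing by high DMSO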
# [14] = growth inhibition, single agents and combos, LFS_MB_2R, cell-based, cisplatin combos, synergistic combos for chromothripsis tumors (AID 1671457); settings: LFS_MB_2R medulloblastoma cells, stronger effect = higher value;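 further: cells exposed to compound for four days before readout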
# [15] = UWB1.289_BRCA1 ovarian cancer growth, cell-based, BGB or cisplatin combinations (AID 1671459); settings: UWB1.289 BRCA1 ovarian carcinoma, drug combinations, stronger effect = higher value
# [16] = drug combination toxicity in non-malignant astrocytes – cell-based, BGB or cisplatin IC20 combos, cytotoxicity control for chromothriptic childhood tumor combination screen (AID 1671460); settings: Human astrocytes, viability inhibition, drug combinations, at 0.5 µM, stronger effect = higher value;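 further: cells exposed to compounds for 96 hours before viability readout; 0% = vehicle and 100% = killing control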
# [17] = chitosan synthesis blockers in C. neoformans – flow cytometry, Cibacron Brilliant Red staining (AID 1347148; call rule not given here;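 further: compound exposure lasted three days at 37 degrees C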); settings: Cryptococcus neoformans chitosan, stronger effect = lower value; at 10 µM unless noted
# [18] = measured here: combination with BGB IC40, at 0.05 µM
# [19] = measured here: combination with cisplatin, at 0.5 µM
# [20] = measured here: combination with cisplatin, at 5 µM
# [21] = measured here: combination with BGB at IC20, at 0.5 µM
# [22] = measured here: combination with cisplatin at IC20, at 0.5 µM
# [23] = measured here: combo with BGB at IC20, at 0.5 µM
# [24] = measured here: combo with cisplatin at IC20, at 0.5 µM
# [25] = measured here: inhibition with BGB combination, at 0.05 µM
# [26] = measured here: inhibition with cisplatin combination, at 0.05 µM
# [27] = BGB combination, concentration series, at 5 µM
# [28] = cisplatin combination, concentration series, at 5 µM
# [29] = measured here: combo with BGB IC20
# [30] = measured here: combo with cisplatin IC20
smiles,measurement,setting,value
CC(=O)OCC(=O)[C@@]1(O)CCC2C3CCC4=CC(=O)CC[C@]4(C)C3[C@@H](O)C[C@@]21C (stereo partly specified),inhibition,[1],6.86%
same,score,[2],1.36
same,rescue above control,[3],-8.68
same,cytochrome c release ratio,[4],1.12
same,inhibition of aggregation,[5],66.2%
same,glutamate uptake change,[6],16.2%
same,inclusion score,[7],2
same,aggregation suppression score,[8],0.966
CN(C)CCCOc1nn(Cc2ccccc2)c2ccccc12,fluorescence slope change,[9],153% (active)
COc1cc(N)c(Cl)cc1C(=O)NC1CCN(CCCOc2ccc(F)cc2)CC1OC (stereo unspecified),fluorescence slope change,[9],62% (active)
O=C(O)CN(CC(=O)O)Cc1cc2c(-c3ccccc3C(=O)O)c3cc(CN(CC(=O)O)CC(=O)O)c(=O)cc-3oc2cc1O,inhibition,[1],-215%
same,score,[2],1.05
same,rescue above control,[3],-5.14
same,cytochrome c release ratio,[4],0.86
same,inhibition of aggregation,[5],0%
same,glutamate uptake change,[6],13.5%
same,inclusion score,[7],0
same,aggregation suppression score,[8],0.687
Nc1ncn([C@H]2C[C@H](O)[C@@H](CO)O2)c(=O)n1,inhibition,[10]; at 0.5 µM,-7.33% (inactive)
same,inhibition,[10]; [18],-12.1%
same,inhibition,[10]; [19],-1.56%
same,inhibition,[10]; [20],-10.1%
same,inhibition,[11]; at 0.5 µM,-25.9% (inactive)
same,inhibition,[11]; [21],-12.6%
same,inhibition,[11]; [22],-67.9%
same,inhibition,[12]; at 0.5 µM,30.9% (inactive)
same,inhibition,[12]; [23],47.3%
same,inhibition,[12]; [24],31.6%
same,inhibition,[13]; at 0.5 µM,16.5% (inactive)
same,inhibition,[13]; [25],5.24%
same,inhibition,[13]; [26],-1.44%
same,inhibition,[14]; at 0.5 µM,-4.56% (inactive)
same,inhibition,[14]; [19],-4.46%
same,inhibition,[14]; [20],0.176%
same,inhibition,[15]; [27],32.1%
same,inhibition,[15]; at 0.5 µM,25% (inactive)
same,inhibition,[15]; [28],40.5%
same,inhibition,[16],26.9% (inactive)
same,inhibition,[16]; [29],27.2%
same,inhibition,[16]; [30],20.4%
CC1=C(/C=C/C(C)=C/C=C/C(C)=C/C(=O)Nc2ccc(O)cc2)C(C)(C)CCC1,fold fluorescence,[17],6.05 (inactive)
Nc1nc(Cl)nc2c1ncn2[C@@H]1O[C@H](CO)[C@@H](O)[C@@H]1F,inhibition,[10]; at 0.5 µM,-12.4% (inactive) and -0.15% (inactive)
same,inhibition,[10]; [18],-16.1% and -38.3%
same,inhibition,[10]; [19],76.7% and 60.5%
same,inhibition,[10]; [20],89.1% and 86.1%
same,inhibition,[11]; at 0.5 µM,79.4% (inactive) and 75.9% (inactive)
same,inhibition,[11]; [21],67.5% and 66%
same,inhibition,[11]; [22],88.5% and 80.9%
same,inhibition,[12]; at 0.5 µM,92.5% (active) and 92.1% (active)
same,inhibition,[12]; [23],86.9% and 84.3%
same,inhibition,[12]; [24],96.9% and 97.4%
same,inhibition,[13]; at 0.5 µM,42.4% (inactive) and 38.2% (inactive)
same,inhibition,[13]; [25],-20.1% and -11.3%
same,inhibition,[13]; [26],-17.8% and -24.8%
same,inhibition,[14]; at 0.5 µM,9.11% (inactive) and 33.6% (inactive)
same,inhibition,[14]; [19],55% and 57.2%
same,inhibition,[14]; [20],80.6% and 87.7%
same,inhibition,[15]; [27],76.8% and 56.9%
same,inhibition,[15]; at 0.5 µM,50.9% (inactive) and 49.8% (inactive)
same,inhibition,[15]; [28],99% and 94.5%
same,inhibition,[16],68.3% (inactive) and 72.7% (inactive)
same,inhibition,[16]; [29],68.2% and 76%
same,inhibition,[16]; [30],58.4% and 59.2%
CC(C)=CCC/C(C)=C/CO,inhibition,[1],23.2%
same,score,[2],1.12
same,rescue above control,[3],3.94
same,cytochrome c release ratio,[4],1.17
same,inhibition of aggregation,[5],60.6%
same,glutamate uptake change,[6],5.29%
same,inclusion score,[7],2
same,aggregation suppression score,[8],1.02
